Source: PubChem BioAssay (Sanford-Burnham Center for Chemical Genomics)
This excerpt belongs to a sample that is enriched for hits.
ER stress death: protection against thapsigargin ER stress killing – CSM14.1 cells, ATP luminescence, primary screen; CSM14.1 thapsigargin ER stress survival; relative survival (cellular ATP), % at 15 µg/mL (by protocol); 48,000 compounds, 0.33% hits;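 active means survival measured by cellular ATP above 50% at 15 µg/ml in the first screen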;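 further: cell death triggered by about 15 µM thapsigargin; ATP read 24 h after thapsigargin was added; plate controls were thapsigargin with DMSO for no effect and DMSO without thapsigargin for full effect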
* = called active by the depositor.

SMILES	ER stress death
CCOC(=O)C1=C(O)/C(=C/c2cccnc2)SC1=Nc1ccc(C)cc1	-1
CC1(O)CC(=O)C(C(=O)c2ccccc2)C(c2ccc([N+](=O)[O-])cc2)C1C(=O)c1ccccc1 (configuration not stated)	-3
CCOc1ccc(N=Cc2cccc(C)c2O)cc1	3
CC1(C)C(=O)N(Cc2ccccc2)c2ccccc2N1C(=O)c1ccc([N+](=O)[O-])cc1	4
Cc1ccc(-n2c(C)cc(/C=N/NC(=O)c3ccncc3)c2C)cc1C	67*
CC1(c2ccccc2)CC(C)(C)N(C(N)=O)c2ccccc21 (configuration not stated)	2
O=C(Nc1ccc(Cl)c(Cl)c1)c1ccc([N+](=O)[O-])o1	1
COc1ccc(/C(C)=N/N2C(=O)c3ccccc3C2=O)c(OC)c1	-1
COc1cccc(CN2CCN(C(=O)c3ccccc3)CC2)c1OC	-2
COc1ccc(C(=O)N2c3ccccc3N(Cc3ccccc3)C(=O)C2(C)C)cc1	110*
Cc1cc2nc(-c3ccc(NC(=O)c4cccnc4)cc3O)oc2cc1C	0
O=C(CSCc1ccccc1)NCCc1ccc(Cl)cc1	0
COc1ccc(C2CC(=O)C3=C(C2)Nc2ccccc2NC3c2cccc(C(F)(F)F)c2)cc1OC (configuration not stated)	135*
CCN1C(=O)c2cccc3c(NC(=O)c4ccc(C(=O)c5ccccc5)cc4)ccc1c23	6
O=C1CC(c2ccccc2)CC2=C1C(c1cc(Br)ccc1F)Nc1ccccc1N2 (configuration not stated)	80*
C=CCSc1nc2sc(C(=O)O)c(C)c2c(=O)[nH]1	6
CC(C)CN1C(=O)c2ccc(C(=O)Nc3ccccc3O)cc2C1=O	8
NC(=O)c1nn2c(C(F)(F)F)cc(-c3ccccc3)nc2c1Cl	2
CCCC(=O)NC(c1ccc(Cl)cc1)c1ccc2cccnc2c1O (configuration not stated)	11
CCCOc1ccc(N2C(=O)CC(N(Cc3ccc(OC)cc3)C(=O)/C=C/C(=O)O)C2=O)cc1 (configuration not stated)	9
Cc1cc(NC(=O)c2cccc(Br)c2)ccc1NC(=O)c1ccccc1	3
CCOc1c(I)cc(/C=C2\C(=O)NC(=O)N(c3ccc(OC)cc3)C2=O)cc1OC	0
O=C(NCc1ccncc1)c1cccs1	18
CCN(CC)c1ccc(Nc2nc(-c3c(C)nc4ccccn34)cs2)cc1	44
COc1ccc(NS(=O)(=O)c2ccc(Br)cc2)cc1OC	-2
CCOc1ccc(C(=O)Nc2ccc(Cl)c(-c3nc4ccccc4[nH]3)c2)cc1Cl	65*
C=CCn1c(SCC(=O)N2c3ccccc3C(C)(c3ccccc3)CC2(C)C)nnc1-c1ccncc1 (configuration not stated)	76*
CC(=O)Oc1ccc2ccccc2c1C(NC(=O)Cc1ccccc1)c1ccco1 (configuration not stated)	23
COc1ccc(CCN=Cc2c(O)n(-c3c(Cl)cccc3Cl)c3ccccc23)cc1OC	120*
